JMJD2A Tudor inh = inhibitors of human JMJD2A Tudor domain; AlphaScreen JMJD2A-Tudor / H3K4me3 peptide binding; Potency, µM (top dose mostly 114 µM), inactives show at the top dose activity change, negative = inhibition, most hits filed as inhibitors; 4.4% of 390,000 active; AID 504339; note: % is set by controls: 0 for no effect and ±100 for the full control effect; nearly all actives have a fitted effect of over 50% in size
Target sequence (O75164 whole entry, looked up, the tested form may be a part): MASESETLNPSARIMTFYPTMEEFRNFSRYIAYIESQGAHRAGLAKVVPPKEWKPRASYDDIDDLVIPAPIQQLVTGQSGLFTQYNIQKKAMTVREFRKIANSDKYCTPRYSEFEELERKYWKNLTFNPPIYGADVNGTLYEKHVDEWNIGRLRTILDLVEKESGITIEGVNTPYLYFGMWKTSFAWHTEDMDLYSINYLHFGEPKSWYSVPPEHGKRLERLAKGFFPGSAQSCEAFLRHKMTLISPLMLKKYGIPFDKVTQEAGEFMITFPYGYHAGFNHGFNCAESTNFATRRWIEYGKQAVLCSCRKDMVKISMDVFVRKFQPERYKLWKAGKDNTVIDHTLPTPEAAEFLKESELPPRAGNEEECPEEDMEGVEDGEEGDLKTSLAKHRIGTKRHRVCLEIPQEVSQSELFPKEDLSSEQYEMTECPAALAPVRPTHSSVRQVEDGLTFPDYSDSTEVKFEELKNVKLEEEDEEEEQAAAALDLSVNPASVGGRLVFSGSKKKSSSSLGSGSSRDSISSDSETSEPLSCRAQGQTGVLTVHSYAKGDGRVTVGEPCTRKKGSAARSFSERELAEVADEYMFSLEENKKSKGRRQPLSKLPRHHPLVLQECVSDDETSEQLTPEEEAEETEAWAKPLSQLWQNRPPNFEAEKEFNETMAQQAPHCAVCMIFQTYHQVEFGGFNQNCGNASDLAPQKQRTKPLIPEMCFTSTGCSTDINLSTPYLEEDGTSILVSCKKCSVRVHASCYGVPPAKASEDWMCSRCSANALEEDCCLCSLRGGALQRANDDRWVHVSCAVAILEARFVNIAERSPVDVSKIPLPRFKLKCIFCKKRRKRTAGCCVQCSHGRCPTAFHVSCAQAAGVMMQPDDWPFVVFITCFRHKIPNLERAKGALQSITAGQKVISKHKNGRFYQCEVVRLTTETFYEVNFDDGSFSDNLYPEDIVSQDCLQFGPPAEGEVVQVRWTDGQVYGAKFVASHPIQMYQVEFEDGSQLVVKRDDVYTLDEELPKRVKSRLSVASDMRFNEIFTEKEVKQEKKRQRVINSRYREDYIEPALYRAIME
12-LOX inh = inhibitors of human 12S-lipoxygenase ALOX12. Potency, µM (top dose mostly 108 µM), for inactives: at the top dose activity change, negative = inhibition, hits mostly inhibitors. 1.1% of 580,000 active. purified 12hLO, xylenol orange hydroperoxide absorbance; note: % is set by controls: 0 for no effect and ±100 for the full control effect
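Hydroperoxide product was detected by ferrous iron/xylenol orange as the 573 to 405 nm absorbance ratio. Arachidonic acid at 40 uM (final) was turned over for 30 min at room temperature by 150 nM human 12hLO, pH 7.0 Hepes buffer, after 15 min compound preincubation.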
PLK1 PBD inh = inhibitors of human PLK1 polo-box domain binding | AID 720504 | Potency, µM, for the others: max response, negative = inhibition, usual class: inhibitors | Plk1 PBD binding of FITC phosphopeptide, fluorescence polarization | 2.8% of 360,000 active | P53350; note: series mostly up to about 57 µM; % is set by controls: 0 for no effect and ±100 for the full control effect; nearly all actives have a fitted effect of over 65% in size
G9a block = inhibitors of human histone lysine methyltransferase G9a. Q96KQ7. G9a H3K9 monomethylation, AlphaScreen, 2 h. Potency, µM (titrated, usually from 102 µM), without a hit: top-dose activity, negative = inhibition, usual class: inhibitors. 8.8% of 350,000 active; note: % is set by controls: 0 for no effect and ±100 for the full control effect; nearly all actives have a fitted effect of over 75% in size
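Compounds were preincubated with 20 nM G9a for 15 min, after which biotinylated H3K9 peptide (500 nM) and SAM (20 uM) started a 2 h room-temperature reaction. Monomethylated product was quantified by antibody-based AlphaScreen chemiluminescence.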
HP1b chromo inh = blocks HP1-beta chromodomain binding to methylated histone tails; P83916; 0.56% of 390,000 active; Potency, µM (doses to about 114 µM), for inactives: at the highest dose activity change, negative = inhibition, actives largely listed as inhibitors; AlphaScreen HP1-beta / biotin-H3K9me3 peptide binding; AID 540317; note: nearly all actives have a fitted effect of over 70% in size
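Compound inhibition of the preformed complex between 50 nM HP1-beta and 50 nM biotinylated H3K9me3 peptide was read by AlphaScreen. Buffer was PBS pH 7.4 with 0.01% Tween-20. Incubations ran 30 min at room temperature, with 10 ug/mL donor/acceptor beads.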
BAZ2B inh = BAZ2B (human) inhibition; Q9UIF8; AlphaScreen BAZ2B-H3K14Ac peptide displacement; Potency, µM (highest dose often 114 µM), for the others: top-dose activity change, negative = inhibition, usual class: inhibitors; 4.4% of 360,000 active; note: % is set by controls: 0 for no effect and ±100 for the full control effect; nearly all actives have a fitted effect of over 60% in size
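AlphaScreen luminescence quantifies BAZ2B engagement of H3K14Ac peptide; the protein and biotinylated peptide are both at 50 nM final, buffer PBS pH 7.4 with 0.01% Tween-20, all steps at room temperature.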
* marks the source's active call; other numbers are inactive results; ? = inconclusive; . = no result shown; ! = not active in a repeat; [ ] = remark or other dose. Sampled rows, rich in hits. Any-hit rate of the full collection: about 9%. Calls come from the whole dose curve; as a rule, active = well fitted curve in the direction sought with a large enough effect; inconclusive = small, poorly fitted or top-dose-only effect, or another doubt; inactive = no such curve, though single readings can be large; an effect the other way counts as inactive or inconclusive. Potency is the fitted concentration of half-maximal effect.

SMILES | JMJD2A Tudor inh | 12-LOX inh | PLK1 PBD inh | G9a block | HP1b chromo inh | BAZ2B inh
CCCn1nc(C)cc1CN(C)c1ccc(NC(=O)c2ccccc2C)cc1C(=O)O | . | 10µM* | . | . | . | .
Cc1ccc(C)c(NC(=S)Nc2ncccc2C)c1 | 32µM* | 28µM* | -15% | 32µM* | ? | ?
O=C1CN(C(=O)c2ccc(Br)o2)C(c2ccccc2)c2cc(Cl)ccc2N1 (configuration not stated) | -34% | 19%[57.4 µM] | 1% | 56µM* | -5% | ?
CCOC(=O)c1c(-c2ccccc2)csc1NC(=O)C(C)NCc1ccco1 (configuration not stated) | ? | -3% | -19% | 25µM* | 28µM* | 50µM*
Cc1ccc(C(=O)Nc2nnc(S(=O)(=O)N(C)Cc3ccco3)s2)cc1 | -19% | -24% | . | ? | 53% | 2%
OC(CCN1CCCCC1)(c1ccccc1)C1C[C@@H]2C=C[C@H]1C2 (some centres not stated) | -15% | -14% | -3% | -33%[59 µM] | 51% | -10%
Cn1cnc(S(=O)(=O)N2c3ccccc3CC2c2noc(C3CCOCC3)n2)c1 (configuration not stated) | . | 72% | . | . | . | .
Cc1ccc(/C=N/N2CCN(C3c4ccccc4-c4ccccc43)CC2)s1 | -34% | -9% | -6% | 79µM* | -9% | -11%
CC1CCN(CCn2c(=S)[nH]c3cc4c(cc3c2=O)OCO4)CC1 | -10% | -3% | 1% | -40% | 31% | .
COc1ccccc1NC(=S)NNC(=S)Nc1ccc(OC(F)F)cc1 | 79µM* | ? | 24µM* | 1µM* | ? | -38%
NNc1ccc(S(N)(=O)=O)cc1[N+](=O)[O-] | . | -4% | . | . | . | .
O=[N+]([O-])c1ccc(OCCCOc2cccc3cccnc23)cc1 | -14% | -5% | -4% | 8%[0.501 µM] | 37% | 2%
CCCn1nnc(NCc2ccc(OCc3cccs3)c(OC)c2)n1 | 6% | 0% | -4% | 1%[59 µM] | ? | -5%
CC(C)N(C(=O)CN1CCC(c2nc3ccccc3[nH]2)CC1)C(C)C | 20% | 12% | -13% | 13%[0.501 µM] | 26% | -4%
Cc1ccc(NC(=S)NCC2CCCO2)c(OC(F)F)c1 (configuration not stated) | -1% | -36% | 0% | 3%[59 µM] | 26% | 4%
COc1ccccc1-n1nc(C(=O)Nc2ccc3c(c2)OCO3)c2ccccc2c1=O | -7% | 25% | -3% | -38%[12.7 µM] | 14% | -22%
COc1ccc(C(=O)N2CCC3(CC2)NC(=O)N(c2ccc(F)cc2)N3)cc1F | . | 2µM* | . | . | . | .
COc1cc(C(=O)N2CCC(N3CCCCCC3)CC2)cc(OC)c1OC | 7.1µM* | ? | -2% | . | ? | .
CCc1c(C(C)S(=O)(=O)c2ccc(C)cc2)[nH]c(=O)n1-c1ccc(OC(F)(F)F)cc1 (configuration not stated) | -23% | ? | 27µM* | 10µM* | 61% | -22%
Cn1c(=O)c2c(nc(CN3CCN(c4ccccc4)CC3)n2CCN2CCOCC2)n(C)c1=O | -13% | -14% | -11% | 50µM* | 22% | -1%
Cc1ccc(S(=O)(=O)NC(C)C(=O)NC2CC2)cc1 (configuration not stated) | -1% | -1% | -24% | 79µM* | 28% | -4%
O=C(c1ccc(Cl)cc1)N1CC2(CCN(Cc3ccc(Cl)cc3)C2)Cc2ccccc21 (configuration not stated) | . | 2µM* | . | . | . | .
O=C(Nc1ncccc1O)c1cc2ccccc2o1 | -22% | ? | -2% | ? | 3% | ?
N#Cc1nc(N2CCCCC2)nc(N(c2ccccc2)c2ccccc2)n1 | 5%[57.1 µM] | . | . | . | 15%[57 µM] | .
CC(C)(C)c1cc(C(C)(C)C)n(-c2ccccc2)n1 | 13% | 1% | -8% | 27%[59 µM] | 40% | 11%
SMILES | JMJD2A Tudor inh | 12-LOX inh | PLK1 PBD inh | G9a block | HP1b chromo inh | BAZ2B inh
Cc1ccc(C(=O)Nn2c(O)c(C=C3N=c4ccccc4=N3)sc2=S)cc1 | -26% | 25% | -17% | 7%[59 µM] | 16% | -6%
CCOc1cccc(=O)c2c(C)n(-c3ccc(C(=O)O)cc3)c(C)c12 | ? | ? | -21% | . | ? | 50µM*
CN(C)C(=O)Cn1cnc2c(cnn2-c2ccccc2Cl)c1=O | -1% | 22% | -2% | 1% | 21% | -5%
O=S(=O)(c1ccc(Cl)cc1)N1CN(CC2CCCO2)c2nc3ccccc3nc21 (configuration not stated) | -32% | -20% | -15% | 40µM* | 34% | -38%
Cc1ccc(S(=O)(=O)Nc2cc3c(cc2NCc2ccccc2)n(C)c(=O)n3C)cc1 | ? | -53% | . | 16µM* | ? | -31%
CCCCNCCCCOc1ccccc1 | -11% | 17% | -2% | -2%[12.7 µM] | 23% | -1%
O=C(COC(=O)c1ccc(S(=O)(=O)NCc2ccco2)cc1)Nc1ccc(Cl)cn1 | ? | ? | ? | 50µM* | -31% | 56µM*
COc1cccc(C(=O)Nc2ccccc2)c1 | 1%[57.1 µM] | 10% | -6% | 0%[2.33 µM] | 53% | 12%
COc1cc(-c2nc3ccc(N4CCN(C)CC4)cc3[nH]2)cc(OC)c1OC | -5% | -11% | -4% | 40µM* | 5% | -35%
CC(CCc1ccccc1)NC(=O)Cc1ccc([N+](=O)[O-])cc1 (configuration not stated) | -33%[57.1 µM] | ? | 30µM* | -11%[59 µM] | ? | 0%
O=C1c2ccccc2C(=O)N1C1C=CC=CC=C1 | . | -9% | 30µM* | . | . | .
Oc1ccc(Cl)cc1C1=NNC(c2cccs2)C1 (configuration not stated) | -33%[11.4 µM] | ? | 15µM* | 50µM* | -11% | -38%
CCn1c(Cc2ccccc2)nnc1SCC(=O)NC1CCCC1 | -6% | -4% | -13% | -26% | 28% | -3%
Cc1ccc(CN2CCN(CC3CC4C=CC3C4)CC2)cc1 (configuration not stated) | 5.6µM* | ? | -3% | ? | ? | 28µM*
O=C(NCc1cccs1)c1cccc(S(=O)(=O)N2CCCCC2)c1 | 11% | 0% | 0% | 9%[2.33 µM] | 23% | 9%
O=S(=O)(c1ccc(NC(=S)N2CCOCC2)cc1)N1CCCCC1 | . | -10% | -1% | . | . | .
CC(C)CN(CCCNC(=O)CC1Oc2ccccc2NC1=O)CC(C)C (configuration not stated) | ? | 4% | -10% | -34%[59 µM] | 12% | -2%
CCOC(=O)C1CCCN(Cc2ccc(OCc3ccccc3)cc2)C1 (configuration not stated) | ? | 0% | -24% | . | ? | 38%
O=C(NCC(O)c1ccc(F)c(F)c1)Nc1nnc(C2CC2)s1 (configuration not stated) | . | 25% | . | . | . | .
CCc1cccc(NC(=O)C2CCC(CNS(=O)(=O)c3ccc4c(c3)CCCC(=O)N4)CC2)c1 (configuration not stated) | -17% | -16% | . | 2%[59 µM] | -4% | -4%
C/C(=C\c1cccc(Cl)c1)C(=O)c1c(C)cc(C)[nH]c1=O | -21% | 0% | -8% | 28%[2.33 µM] | 9% | 1%

Bioassay records (PubChem)
